Consider 66 compounds from PubChem BioAssay AID1671202 (University of Kansas High Throughput Screening Laboratory, 2021).

Molecules are shown by their SMILES. Out of some 190,000 compounds screened, about 6,900 (3.6%) were called active. This is one part of a sample in which actives are shown more often than they occur. Rule as the data show it: active = inhibition above about 50%; inactive = the rest.

By inhibition is commonly meant the relative decrease from the control value, in per cent.

In this assay the target is Huntingtin (Homo sapiens) (UniProt P42858). The assay is described as follows: mutant huntingtin-calmodulin interaction inhibitors – biochemical, AlphaScreen, primary screen (AID 1671202).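 As to inhibition: 0% = both proteins with DMSO and 100% = one protein alone.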 As to conditions: AlphaScreen His-mHTT/GST-CaM binding, luminescence; at 15 µM, stronger effect = higher value. In general terms: Alpha assays give light when donor and acceptor beads are brought close together.
Chain of Huntingtin (Homo sapiens) (P42858 whole entry, looked up, stated change not applied): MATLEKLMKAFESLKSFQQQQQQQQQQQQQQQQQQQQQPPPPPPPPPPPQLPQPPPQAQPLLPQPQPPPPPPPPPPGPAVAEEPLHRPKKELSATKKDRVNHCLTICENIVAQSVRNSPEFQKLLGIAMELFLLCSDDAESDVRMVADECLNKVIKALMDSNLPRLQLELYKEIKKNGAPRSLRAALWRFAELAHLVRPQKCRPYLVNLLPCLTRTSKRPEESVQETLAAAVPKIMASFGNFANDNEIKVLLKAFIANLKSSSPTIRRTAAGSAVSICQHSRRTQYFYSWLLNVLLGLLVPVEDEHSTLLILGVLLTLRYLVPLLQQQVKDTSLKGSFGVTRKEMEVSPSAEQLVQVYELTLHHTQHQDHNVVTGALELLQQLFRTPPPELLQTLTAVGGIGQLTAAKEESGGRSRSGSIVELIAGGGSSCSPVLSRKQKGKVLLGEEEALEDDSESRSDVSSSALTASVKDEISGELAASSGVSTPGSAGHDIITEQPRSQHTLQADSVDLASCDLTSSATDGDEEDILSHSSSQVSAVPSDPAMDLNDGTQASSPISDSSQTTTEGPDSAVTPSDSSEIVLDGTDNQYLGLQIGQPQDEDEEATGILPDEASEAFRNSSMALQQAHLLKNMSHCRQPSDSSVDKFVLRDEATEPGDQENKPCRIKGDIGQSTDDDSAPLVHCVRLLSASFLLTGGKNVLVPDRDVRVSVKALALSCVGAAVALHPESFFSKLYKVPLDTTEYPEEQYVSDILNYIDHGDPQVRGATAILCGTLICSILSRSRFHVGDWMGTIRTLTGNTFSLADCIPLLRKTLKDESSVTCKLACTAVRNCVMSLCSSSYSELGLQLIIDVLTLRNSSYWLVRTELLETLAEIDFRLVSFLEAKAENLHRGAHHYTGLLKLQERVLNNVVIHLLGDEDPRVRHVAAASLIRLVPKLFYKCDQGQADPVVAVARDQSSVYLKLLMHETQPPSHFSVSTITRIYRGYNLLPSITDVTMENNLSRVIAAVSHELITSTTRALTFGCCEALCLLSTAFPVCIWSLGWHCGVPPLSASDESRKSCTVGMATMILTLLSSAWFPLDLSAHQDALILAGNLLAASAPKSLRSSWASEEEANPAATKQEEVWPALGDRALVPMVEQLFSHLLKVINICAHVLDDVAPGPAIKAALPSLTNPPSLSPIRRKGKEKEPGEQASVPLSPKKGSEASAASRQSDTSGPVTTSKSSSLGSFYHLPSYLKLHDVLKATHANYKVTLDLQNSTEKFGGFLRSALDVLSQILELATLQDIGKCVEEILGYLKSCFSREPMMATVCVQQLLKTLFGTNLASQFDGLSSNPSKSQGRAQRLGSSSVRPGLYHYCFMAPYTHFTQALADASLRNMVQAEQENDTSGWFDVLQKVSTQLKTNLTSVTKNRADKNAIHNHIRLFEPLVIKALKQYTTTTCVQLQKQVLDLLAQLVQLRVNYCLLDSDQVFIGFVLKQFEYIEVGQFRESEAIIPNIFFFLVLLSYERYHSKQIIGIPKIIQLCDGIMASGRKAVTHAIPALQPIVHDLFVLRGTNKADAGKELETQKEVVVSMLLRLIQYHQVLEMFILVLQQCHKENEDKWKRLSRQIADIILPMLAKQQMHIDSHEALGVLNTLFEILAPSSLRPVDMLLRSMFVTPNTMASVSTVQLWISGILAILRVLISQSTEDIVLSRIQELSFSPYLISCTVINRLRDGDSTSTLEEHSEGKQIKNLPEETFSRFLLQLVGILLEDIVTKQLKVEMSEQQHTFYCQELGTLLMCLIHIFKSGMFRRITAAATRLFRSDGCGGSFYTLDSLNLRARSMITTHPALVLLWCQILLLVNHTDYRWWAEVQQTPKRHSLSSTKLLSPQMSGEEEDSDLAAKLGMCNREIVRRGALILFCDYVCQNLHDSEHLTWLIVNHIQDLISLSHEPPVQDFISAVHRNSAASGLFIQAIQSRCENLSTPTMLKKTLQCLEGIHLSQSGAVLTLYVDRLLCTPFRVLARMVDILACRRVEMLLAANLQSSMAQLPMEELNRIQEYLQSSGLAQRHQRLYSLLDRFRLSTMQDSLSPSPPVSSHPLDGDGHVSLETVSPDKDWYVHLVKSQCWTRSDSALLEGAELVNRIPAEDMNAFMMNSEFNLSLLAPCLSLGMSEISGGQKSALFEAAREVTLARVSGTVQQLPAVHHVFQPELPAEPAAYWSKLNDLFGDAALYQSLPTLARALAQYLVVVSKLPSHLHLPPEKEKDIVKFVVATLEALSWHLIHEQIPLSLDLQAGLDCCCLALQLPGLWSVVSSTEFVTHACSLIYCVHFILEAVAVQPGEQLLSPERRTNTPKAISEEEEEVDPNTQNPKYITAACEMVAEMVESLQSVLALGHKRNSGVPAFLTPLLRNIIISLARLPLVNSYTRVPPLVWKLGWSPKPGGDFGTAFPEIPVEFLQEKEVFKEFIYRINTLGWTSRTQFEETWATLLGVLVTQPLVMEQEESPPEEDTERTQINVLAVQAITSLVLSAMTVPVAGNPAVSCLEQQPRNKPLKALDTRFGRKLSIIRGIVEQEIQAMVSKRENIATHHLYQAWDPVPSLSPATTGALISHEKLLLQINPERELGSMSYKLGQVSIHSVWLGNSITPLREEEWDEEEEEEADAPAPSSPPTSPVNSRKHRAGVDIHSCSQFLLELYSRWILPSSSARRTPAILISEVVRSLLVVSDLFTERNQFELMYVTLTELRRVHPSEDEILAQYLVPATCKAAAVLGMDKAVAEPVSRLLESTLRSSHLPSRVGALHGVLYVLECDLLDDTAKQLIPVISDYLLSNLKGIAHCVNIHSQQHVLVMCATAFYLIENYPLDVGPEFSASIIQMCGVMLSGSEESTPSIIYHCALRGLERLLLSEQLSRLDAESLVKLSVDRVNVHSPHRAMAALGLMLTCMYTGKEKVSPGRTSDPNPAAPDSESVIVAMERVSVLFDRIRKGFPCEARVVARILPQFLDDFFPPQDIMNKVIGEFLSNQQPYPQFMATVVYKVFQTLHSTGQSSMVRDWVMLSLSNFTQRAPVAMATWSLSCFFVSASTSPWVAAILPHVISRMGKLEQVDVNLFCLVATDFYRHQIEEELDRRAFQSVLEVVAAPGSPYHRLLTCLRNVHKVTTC
Consider `Cc1ccccc1CNC(=O)C1(C)CCCN(C(=O)c2cccc(Cl)c2)C1` (stereo unspecified), for which the inhibition is 19.4% (inactive).

Consider `CCNC(=O)N(C)CC(=O)N1N=C(c2ccccc2F)CC1c1ccc(C)cc1` (stereo unspecified), for which the inhibition was 24.6% (inactive).

With `O=C(Nc1nncs1)c1ccc2nc(-c3ccco3)c(-c3ccco3)nc2c1`, the inhibition is 99.4% (active).

For the compound `Cc1cc(Cl)ccc1OCC(=O)NCCc1nc2ccccc2[nH]1`, the inhibition is 19% (inactive).

Regarding `O=[N+]([O-])c1ccc2c(c1)C1C=CCC1C(c1cccc(Br)c1)N2` (stereo unspecified), the inhibition was 72% (active).

`Cc1c(N=C2C=C(C(C)C)C(=O)C(C(C)C)=C2)c(=O)n(-c2ccccc2)n1C`: the inhibition was 8% (inactive).

Consider `O=C(COc1coc(CN2CCc3ccccc32)cc1=O)NCc1ccco1`, for which the inhibition was 19.5% (inactive).

With `CCOc1cccc2c1OC(c1ccc(OC)c(OC)c1)N1N=C(c3ccco3)CC21` (stereo unspecified), the inhibition was 45% (inactive).

For `O=C(Nc1ccc(N2CCN(Cc3ccc(F)cc3)CC2)nc1)C1CC1`, the inhibition was 5% (inactive).

For `CC(=O)c1ccc(NC(=O)c2ccc(CN(c3ccc(C)c(C)c3)S(C)(=O)=O)cc2)cc1`, the inhibition is 3.8% (inactive).

In the case of `COc1ccccc1NC(=O)c1c(NCc2ccncc2)sc2c1CCCC2`, the inhibition was 65% (active).

For the compound `O=C(NCc1cccs1)C1CCc2sc(C(=O)N3CCCCC3)cc2C1` (stereo unspecified), the inhibition was 3.05% (inactive).

As for `CC(=O)N1c2c(cc(Br)cc2S(=O)(=O)Nc2cccc([N+](=O)[O-])c2)CC1C` (stereo unspecified), the inhibition is 6% (inactive).

`COc1ccc(C2=NN(C(=O)CCC(=O)O)C(c3ccc(F)cc3)C2)cc1OC` (stereo unspecified): the inhibition was -2.9% (inactive).

On to `CN(C)c1ncccc1C(=O)Nc1ccccc1F`, for which the inhibition was -5.3% (inactive).

Turning to `O=C(Nc1cccs1)N1CCN(c2ccc(-c3ccco3)nn2)CC1`, the inhibition is 52% (active).

With `CN(C)C(CNC(=O)Nc1ccc(Cl)cc1)c1ccco1` (stereo unspecified), the inhibition was -16% (inactive).

Regarding `CCCCC[C@H](C)N1C[C@@H](COCc2ccccc2)Oc2cc(N3CCC[C@@H]3CO)ccc2S1(=O)=O`, the inhibition was 3.5% (inactive).

Consider `CCOC(=O)N1CCN(Cc2nc(-c3ccc(N4CCCCCC4)nc3)no2)CC1`, for which the inhibition is 78.7% (active).

Consider `O=C1NC(c2ccncc2)Nc2sc3c(c21)CCCC3` (stereo unspecified), for which the inhibition was 16% (inactive).

In the case of `Cc1ccccc1NC(=O)CSc1nnc(-c2ccco2)n1C`, the inhibition is 1% (inactive).

As for `CCNc1cc(N2CCC(CCC(=O)NCC(C)C)CC2)ncn1`, the inhibition is 0.14% (inactive).

In the case of `CC(Oc1ccc(Cl)cc1)C(=O)N1CCn2c(nnc2C(C)C)C1` (stereo unspecified), the inhibition is 2.1% (inactive).

`COc1ccc([C@H]2C[C@@H](n3cc(COC(=O)c4ccccc4)nn3)[C@H](O)CN2C(=O)c2cccs2)cc1`: the inhibition was 23.6% (inactive).

`CCN(Cc1ccccc1)C(=O)c1sc2ccccc2c1Cl`: the inhibition was -67.9% (inactive).

Regarding `COc1ccc(CN2CCc3nc(N4CCN(c5ncccn5)CC4)ncc3C2)cc1OC`, the inhibition was 55.5% (active).

Turning to `COc1ccc(NS(=O)(=O)c2ccc(N3C(=O)CCC3=O)cc2)c(OC)c1`, the inhibition was -10.9% (inactive).

`COc1cc(OC)c(OC)cc1C=Nc1ccccc1C(=O)O`: the inhibition was 5.4% (inactive).

Turning to `COc1ccccc1CC(=O)N1CCc2c(nc3cc(-c4ccccc4Cl)[nH]n3c2=O)C1`, the inhibition is 53% (active).

As to `Cc1ccc(C(=O)N2CCN(c3ccccc3)CC2)c(Cl)c1`, the inhibition was 2.2% (inactive).

With `COc1ccc(C2C(=C(O)c3ccc(C)cc3)C(=O)C(=O)N2c2ccccn2)cc1` (stereo unspecified), the inhibition is 2.6% (inactive).

For the compound `COc1cccc(C=C2Oc3c(ccc(O)c3CN3CCCCC3C)C2=O)c1OC` (stereo unspecified), the inhibition was 15.7% (inactive).

With `CC1=C(C(=O)Nc2ccc(C)cc2C)C(c2ccccc2[N+](=O)[O-])n2ncnc2N1` (stereo unspecified), the inhibition was 25% (inactive).

With `Cc1ccc2c(c1)NC1(CCN(C(=O)c3ccccc3)CC1)c1cccn1-2`, the inhibition was 84.3% (active).

As for `O=C(c1ccc(-c2ccsc2)nc1)N1CCCCCC1`, the inhibition was -6.2% (inactive).

Turning to `Cc1ccc(C(=O)NCC2CCCN(S(=O)(=O)c3ccc(F)cc3F)C2)cc1` (stereo unspecified), the inhibition is -3.67% (inactive).

For the compound `CC(NC(=O)COc1ncccn1)c1ccccc1` (stereo unspecified), the inhibition is -13.9% (inactive).

Take `COc1ccc(C)cc1NC(=O)N1CC2CC(NC(=O)c3cccs3)C1C2` (stereo unspecified): the inhibition was 3.7% (inactive).

As to `COc1cc(OC)c2c(C)cc(=O)oc2c1C(CCN1CCCCC1)c1ccc(N(C)C)cc1` (stereo unspecified), the inhibition is 78.3% (active).

`Cc1cc(NC(=O)N2CC3CCCN3c3ccccc32)ccc1Br` (stereo unspecified): the inhibition is 87% (active).

Take `COc1cc(OC)cc(C(=O)Nc2nc(C)c(C)s2)c1`: the inhibition is 9.5% (inactive).

Turning to `CCOc1ccc2nc(NC(=O)c3ccc(OC)cc3)sc2c1`, the inhibition was -5% (inactive).

With `Cc1cc(O)c2c(=O)c(-c3csc(C)n3)c(C(F)(F)F)oc2c1`, the inhibition was 1% (inactive).

Turning to `Cn1cccc1/C=N/NC(=O)CCCCCCC(=O)N/N=C/c1cccn1C`, the inhibition entry was “inactive”.

Take `COc1ccc(N2C(=O)NC3CC2(C)Oc2ccccc23)cc1Cl` (stereo unspecified): the inhibition is -0.83% (inactive).

Take `Cc1cccc(-c2cc(C3CCN(S(=O)(=O)c4cccc(C#N)c4)CC3)[nH]n2)c1`: the inhibition was 7.83% (inactive).

On to `C=CCn1c(=O)c2cnc(-c3ccc(Cl)cc3)nc2n(C)c1=O`, for which the inhibition is -3.7% (inactive).

`C[C@H]1CN(c2ccc(Br)cc2)C(=O)[C@@H]1CC(=O)Nc1ccc(Br)cc1`: the inhibition was 2.2% (inactive).

As for `O=S(=O)(c1cccc(Cl)c1Cl)N1CCN(c2cc(N3CCCC3)ncn2)CC1`, the inhibition is 2.9% (inactive).

Consider `O=C(O)C1C2CCC3C(CCC21)C3C(=O)O` (stereo unspecified), for which the inhibition is -1.3% (inactive).

On to `COc1ccc(CC(=O)Nc2ccc(S(=O)(=O)Nc3c(C)cc(C)cc3C)cc2)cc1`, for which the inhibition was 13% (inactive).

With `COc1ccc(/C=C2\N=C(c3ccc(Cl)c([N+](=O)[O-])c3)OC2=O)cc1OC`, the inhibition is 7% (inactive).

Turning to `CC1(C(=O)NCC2CCCO2)CCC(=O)N1Cc1cccs1` (stereo unspecified), the inhibition was 3% (inactive).

Regarding `COc1ccc(C2NC(c3ccc(OC)c(OC)c3)C(C)C(=O)C2C)cc1OC` (stereo unspecified), the inhibition is 10% (inactive).

On to `COc1ccc(C)cc1NC(=O)C1CN(C(=O)c2ccncc2)CC12CCCCC2` (stereo unspecified), for which the inhibition was 41.7% (inactive).

Consider `O=C(c1ccc(C(F)(F)F)cc1)N1CCC(=O)N([C@H](COCc2ccccc2)Cc2ccccc2)CC1`, for which the inhibition was 99.4% (active).

Turning to `O=c1[nH]c(-c2ccccc2)cn1-c1cccc(C(F)(F)F)c1`, the inhibition was 12% (inactive).

Turning to `O=C1CCN(Cc2ccccc2)CCN1[C@H](CSc1ccccc1)c1ccccc1`, the inhibition is 98.8% (active).

`Cn1nc(-c2nc(Cc3ccccc3)no2)c2c1CCN(C(=O)c1ccccc1Cl)C2`: the inhibition was 6.74% (inactive).

Turning to `Cc1nnc2cc(N3CCN(Cc4ccc(C(C)C)cc4)CC3)cnn12`, the inhibition is 63.7% (active).

For `Cc1ccc(S(=O)(=O)Nc2cc(S(=O)(=O)O)c(N)c3c2C(=N)c2ccccc2C3=O)cc1`, the inhibition was 94% (active).

Turning to `CCN1c2ccc(C)cc2C(=O)NC12CCN(C(=O)c1cccc(C)c1)CC2`, the inhibition was -2.5% (inactive).

For the compound `COc1ccc(C2=NN3C(C2)c2ccccc2OC3c2cccc([N+](=O)[O-])c2)cc1` (stereo unspecified), the inhibition was 10% (inactive).

For the compound `COc1ccc2c(c1)c(=O)oc1c(C)c(OCc3ccc(C(=O)O)o3)ccc12`, the inhibition was 4% (inactive).

Turning to `CCOc1ccccc1NC(=O)N1CC2CN(S(=O)(=O)c3ccc(C)cc3)CC(C1)O2`, the inhibition is -6.22% (inactive).

Take `CC(C)(C)C(=O)N1CCCC2(C1)Nc1ccccc1NC2=NCc1ccccc1` (stereo unspecified): the inhibition is 100% (active).
